Here are results for five compounds from PubChem BioAssay.

Activity calls are given as the source filed them.

For assay [1], the system named is Human papillomavirus type 1a protein E7 (residues 44-93). Put plainly: small molecules binding HPV E7 44-93 – biochemical, small-molecule microarray, residues 44-93, 635 nm fluorescence, primary screen (AID 1108).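 Also: E7 fragment applied at 1 µg/mL in TBST for 1 h at 4 C; score combines spot fluorescence with its signal to noise ratio.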 Conditions: fluorescence 635 nm, higher = more signal.
A short description of assay [2]: hepatitis C replication reporter changes, two-sided – Huh7 cells, luciferase reporter, HCV replication inhibitor project, primary screen (AID 1109).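 Also: huh7 hepatoma cells harbouring a luciferase neomycin HCV replicon reporter; luciferase luminescence as measure of HCV replicon replication; test concentration not given here.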 To be noted: Huh7 HCV replicon luciferase reporter, 48 h; higher = more signal.
Assay [3] addresses Left-right determination factor 2 (Homo sapiens) (UniProt O00292). Put plainly: small molecules binding LEFTY2 protein – biochemical, small-molecule microarray, 635 nm fluorescence scan, primary screen (AID 1110). To be noted: higher = more signal.
Assay [4] addresses Calmodulin-1 (Homo sapiens) (UniProt P0DP23). Put plainly: small molecules binding calmodulin-1 with EGTA – biochemical, small-molecule microarray, Cy5-labelled CALM1, profiling panel (AID 1111).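 Also: labelled calmodulin applied in Tris saline Tween buffer holding calcium plus EGTA and DTT.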 Conditions: Cy5-CALM1 binding fluorescence, higher = more signal.
The target is the same in assay [5]. Put plainly: small molecules binding Ca-loaded calmodulin-1 – biochemical, small-molecule microarray, Cy5-labelled CALM1, plus calcium, artefact control for SMM control-protein annotation, profiling panel (AID 1112).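 Also: score merges spot fluorescence with signal to noise from triplicate slides.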 To be noted: Cy5-CALM1 binding fluorescence, higher = more signal.
Assay [6] in a line: probe aWnt5a binding to arrayed compounds – biochemical, biotinylated probe, 635/667 nm fluorescence, primary screen (AID 1113).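 Also: score merges 667 nm fluorescence intensity with signal-to-noise per printed feature.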 Conditions: small-molecule microarray, higher = more signal.
Assay [7] can be described thus: probe aShh binding to arrayed compounds – biochemical, biotinylated probe, 635/667 nm fluorescence, primary screen (AID 1114).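 Also: probe is biotin-labelled aShh protein from a stem cell growth factor screen; measures binding of labelled protein to compounds printed on the slide; score merges feature fluorescence at 667 nm with signal-to-noise.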 Conditions: small-molecule microarray, higher = more signal.
Assay [8] can be described thus: probe aNog binding to arrayed compounds – biochemical, biotinylated probe, 635/667 nm fluorescence, primary screen (AID 1115).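 Also: probe is biotinylated aNog protein used at 0.15 µg/mL for 1 h at 4 C; z-score combines 667 nm fluorescence of each spot with its signal to noise.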 Conditions: small-molecule microarray, higher = more signal.
Assay [9] has as its target Torsin-1A-interacting protein 1 (Homo sapiens) (UniProt Q5JTV8). Put plainly: compound microarray binding of lysate hLAP1 – cell lysate, small-molecule microarray, COS7 lysate, 635/667 nm fluorescence, primary screen (AID 1116). Conditions: 635 nm fluorescence, higher = more signal.
For assay [10], the target named is Alpha-bungarotoxin (Bungarus multicinctus) (UniProt P60615). Put plainly: compounds binding labelled alpha-BTX control protein – biochemical, small-molecule microarray, Alexa647 label, 635/667 nm fluorescence, artefact control for SMM control protein annotation, profiling panel (AID 1117). To be noted: alpha-BTX-A647 binding fluorescence, higher = more signal.
In the next assay the target is Albumin (Bos taurus) (UniProt P02769). Put plainly: compounds binding labelled BSA control protein – biochemical, small-molecule microarray, Alexa647 label, 635/667 nm fluorescence, artefact control for SMM control protein annotation, profiling panel (AID 1118).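 Also: score merges 667 nm emission intensity and signal-to-noise per printed compound spot.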 Conditions: BSA-A647 binding, fluorescence 635 nm, higher = more signal.
A short description of assay [11]: probe aXIP binding to arrayed compounds – biochemical, NeuroSMM set, 635/667 nm fluorescence, primary screen (AID 1119).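 Also: probe is the protein aXip251-270 applied at 1 µg/mL to compound-printed slides; binding of probe to printed compounds measured as 667 nm fluorescence plus signal to noise.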 Conditions: small-molecule microarray, higher = more signal, called active from +8 up or from −8 down.
The nature of assay [12]: probe aNOTCH3 binding on compound microarray – biochemical, small-molecule microarray, 635/667 nm fluorescence, primary screen (AID 1120).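 Also: probe is a biotin-tagged antibody raised against NOTCH3 rather than NOTCH3 protein; score merges spot fluorescence near 667 nm with spot signal to noise.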 Conditions: higher = more signal.
Assay [13] can be described thus: probe aNOTCH2 binding on compound microarray – biochemical, small-molecule microarray, 635/667 nm fluorescence, primary screen (AID 1121).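 Also: score merges feature fluorescence read at 667 nm with its signal to noise.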 Conditions: higher = more signal.
Assay [14] addresses Carbonic anhydrase 2 (Homo sapiens) (UniProt P00918). Put plainly: compounds binding carbonic anhydrase 2 – biochemical, small-molecule microarray, Alexa647-labelled CAII, profiling panel (AID 1122). To be noted: CAII-A647 binding fluorescence, higher = more signal.
The nature of assay [15]: COS7 lysate on small-molecule microarray, probe aHis, 635 nm (AID 1123).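 Also: z-score combines 667nm fluorescence intensity with signal-to-noise per printed compound spot.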 To be noted: COS7 cell lysate, fluorescence, higher = more signal.
A short description of assay [16]: probe aLAP1 signal on lysate-treated microarray – cell lysate, small-molecule microarray, COS7 lysate, primary screen (AID 1124).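 Also: lysate comes from COS7 cells expressing LAP1 and is applied at 0.3 µg/mL; score merges spot fluorescence near 667 nm with signal-to-noise over triplicate slides.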 Conditions: probe aLAP1, fluorescence, higher = more signal.
The test system of a further assay is Sam68 (KHDRBS1). The assay is described as follows: compounds binding KHDRBS1 protein – biochemical, small-molecule microarray, 635 nm fluorescence, primary screen (AID 1125).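 Also: score merges 667 nm channel intensity with signal to noise over triplicate slides.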 To be noted: higher = more signal.
In assay [17] the test system is Chordin-like protein 2 (CHRDL2). Put plainly: compounds binding chordin-like 2 – biochemical, small-molecule microarray, 635 nm fluorescence, primary screen (AID 1126).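 Also: printed compound slides probed with Chrdl2 protein at 4 µg/mL for 1 h at 4 C; score merges 667 nm emission intensity with signal to noise over three replicate slides.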 Conditions: fluorescence 635 nm, higher = more signal.
Assay [18] addresses Concanavalin-A (Canavalia ensiformis) (UniProt P02866). The assay is described as follows: compounds binding concanavalin A lectin – biochemical, small-molecule microarray, Alexa647 label, 635 nm, artefact control for SMM control protein annotation, primary screen (AID 1127).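 Also: z combines 667 nm emission intensity with signal-to-noise across three replicate slides.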 Conditions: ConA-A647 binding fluorescence, higher = more signal.

Torsin-1A-interacting protein 1 (Homo sapiens), sequence (Q5JTV8 whole entry, looked up): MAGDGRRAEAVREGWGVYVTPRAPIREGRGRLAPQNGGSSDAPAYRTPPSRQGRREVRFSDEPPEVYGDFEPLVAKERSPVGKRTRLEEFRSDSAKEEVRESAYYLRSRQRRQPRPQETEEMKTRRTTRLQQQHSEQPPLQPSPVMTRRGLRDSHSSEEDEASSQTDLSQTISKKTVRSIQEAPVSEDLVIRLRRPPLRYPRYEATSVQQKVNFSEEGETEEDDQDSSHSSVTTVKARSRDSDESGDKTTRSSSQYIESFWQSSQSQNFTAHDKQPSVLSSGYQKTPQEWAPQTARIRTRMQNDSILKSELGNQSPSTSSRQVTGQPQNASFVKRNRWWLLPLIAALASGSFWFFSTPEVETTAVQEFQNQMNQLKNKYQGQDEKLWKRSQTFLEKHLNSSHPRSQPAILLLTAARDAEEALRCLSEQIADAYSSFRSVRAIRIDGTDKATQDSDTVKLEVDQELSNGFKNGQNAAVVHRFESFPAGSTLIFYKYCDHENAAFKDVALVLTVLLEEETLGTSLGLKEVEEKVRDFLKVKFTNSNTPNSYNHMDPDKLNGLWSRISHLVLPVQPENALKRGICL
Albumin (Bos taurus), sequence (P02769 whole entry, looked up): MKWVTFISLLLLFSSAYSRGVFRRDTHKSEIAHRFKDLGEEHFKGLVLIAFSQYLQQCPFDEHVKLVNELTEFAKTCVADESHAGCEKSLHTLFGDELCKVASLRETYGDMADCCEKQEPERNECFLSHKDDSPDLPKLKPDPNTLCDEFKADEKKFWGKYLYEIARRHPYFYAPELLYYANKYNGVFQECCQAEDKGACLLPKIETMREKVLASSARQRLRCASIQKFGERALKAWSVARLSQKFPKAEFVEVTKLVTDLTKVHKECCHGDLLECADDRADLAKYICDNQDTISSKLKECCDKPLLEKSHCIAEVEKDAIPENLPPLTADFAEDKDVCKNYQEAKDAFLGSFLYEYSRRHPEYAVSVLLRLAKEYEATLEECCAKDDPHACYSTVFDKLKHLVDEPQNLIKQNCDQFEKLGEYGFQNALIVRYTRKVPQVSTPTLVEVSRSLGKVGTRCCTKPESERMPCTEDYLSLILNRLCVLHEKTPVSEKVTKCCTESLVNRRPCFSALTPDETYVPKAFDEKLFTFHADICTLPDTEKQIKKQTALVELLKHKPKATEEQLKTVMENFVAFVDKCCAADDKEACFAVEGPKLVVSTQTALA
Concanavalin-A (Canavalia ensiformis), sequence (P02866 whole entry, looked up): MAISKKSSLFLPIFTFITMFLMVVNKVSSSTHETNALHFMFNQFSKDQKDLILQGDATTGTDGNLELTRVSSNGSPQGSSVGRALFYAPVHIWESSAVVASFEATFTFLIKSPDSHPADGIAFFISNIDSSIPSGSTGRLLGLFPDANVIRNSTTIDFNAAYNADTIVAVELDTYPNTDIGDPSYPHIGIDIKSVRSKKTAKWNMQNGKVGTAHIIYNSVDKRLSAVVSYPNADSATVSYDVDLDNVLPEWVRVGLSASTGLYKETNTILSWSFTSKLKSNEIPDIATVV
Left-right determination factor 2 (Homo sapiens), sequence (O00292 whole entry, looked up): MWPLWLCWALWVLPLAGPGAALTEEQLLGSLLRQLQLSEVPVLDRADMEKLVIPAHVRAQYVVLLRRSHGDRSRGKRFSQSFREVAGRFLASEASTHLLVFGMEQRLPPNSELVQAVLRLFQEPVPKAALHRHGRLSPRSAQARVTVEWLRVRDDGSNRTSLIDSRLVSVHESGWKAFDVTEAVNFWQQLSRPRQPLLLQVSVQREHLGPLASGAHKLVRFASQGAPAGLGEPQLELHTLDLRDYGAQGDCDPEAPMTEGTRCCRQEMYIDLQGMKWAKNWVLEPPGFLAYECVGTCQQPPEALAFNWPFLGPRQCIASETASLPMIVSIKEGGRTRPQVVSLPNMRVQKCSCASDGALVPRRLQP
Alpha-bungarotoxin (Bungarus multicinctus), sequence (P60615 whole entry, looked up): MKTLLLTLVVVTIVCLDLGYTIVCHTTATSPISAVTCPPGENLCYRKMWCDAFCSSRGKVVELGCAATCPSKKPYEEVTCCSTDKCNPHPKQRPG

`COCCOC(=O)N1C(=O)[C@@]2(c3cc(C#CCCO)ccc31)[C@H](c1ccccc1OCCO)N1[C@H](c3ccccc3)[C@H](c3ccccc3)OC(=O)[C@H]1[C@@H]2C(=O)N1CCN(c2ncccn2)CC1`: the composite z-score in [1] worked out at 1.43; in assay [3], 1.15; in assay [4], 1.33; in assay [5], 0.569; in [6], 0.203; in assay [7] it was 0.141. Moreover, the composite z-score in [8] turned out to be 0.435; in assay [9], 1.16; in assay [10], 0.994; with Albumin (Bos taurus), 0.602; in [12], 0.413; in assay [13], 0.123. Also, the composite z-score in assay [14] came to 0.539; in [15] it was 2.02; in [16], 0.505; with Sam68 (KHDRBS1), 1.12; in assay [17], 0.52; in [18], 1.15. Further, the z-score in assay [2] was -1.92. Further, in assay [11], the composite Z-score was 0.341 (inactive).
In the case of `O=C1OCCC=C[C@H]2OC34C=CCN(c5ccc6ccccc6c5)C(=O)[C@H]3N(CCCCCO)C(=O)[C@@H]4C12` (stereo not given in full), the composite z-score in assay [1] is 0.444; in assay [3] it was -1.05; in assay [4], -0.491; in [5], -0.0432; in assay [6], -0.147; in [7], -0.0011. The composite z-score was 0.438 in assay [8]; 1.92 in assay [9]; -0.264 in assay [10]; 0.388 with Albumin (Bos taurus); -0.0647 in assay [12]; -0.0443 in assay [13]. In addition, the composite z-score in assay [14] is 0.897; in [15], 2.11; in [16], 0.859; with Sam68 (KHDRBS1), -0.222; in [17] it was 0.254; in assay [18] it was -0.119. Also, the z-score in assay [2] is -0.345. Further, the composite Z-score in assay [11] is 1.1 (inactive).
Consider `CC(C)N1C(=O)c2ccccc2[C@@H](C(=O)NCCCN(C)C)[C@@H]1c1ccc(CO)cc1`, for which the composite z-score is -1 in assay [1]; -0.89 in assay [3]; 0.341 in assay [4]; 0.0647 in assay [5]; 0.026 in assay [6]; -0.367 in assay [7]. The composite z-score in [8] was 0.707; in assay [9] it was 0.64; in assay [10] it was 0.684; in the assay with Albumin (Bos taurus), 0.955; in [12], -0.15; in assay [13] it was 0.0364. Moreover, the composite z-score is 0.901 in [14]; 0.82 in assay [15]; 0.0206 in [16]; 0.297 in the assay on Sam68 (KHDRBS1); -1.91 in [17]; 0.289 in assay [18]. The z-score in assay [2] amounted to 0.19. Further, in [11], the composite Z-score was -0.109 (inactive).
On to `COC(=O)[C@@]1(Cc2ccccc2)[C@H]2c3cc(C(=O)N(C)C)n(Cc4c(-c5ccccc5)noc4C)c3C[C@H]2CN1C(=O)c1ccccc1`, for which the composite z-score in assay [1] was 1.15; in [3] it was -0.51; in assay [4], 1.16; in assay [5], 0.954; in assay [6] it was 0.204; in assay [7] it was 0.545. Also, the composite z-score in assay [8] worked out at 1.85; in [9] it was 1.68; in assay [10] it was 1.56; in the assay with Albumin (Bos taurus), 1.01; in [12] it was 0.187; in assay [13], 0.379. For the same compound, the composite z-score in [14] was 0.437; in assay [15], 2.63; in assay [16], -0.157; in the assay on Sam68 (KHDRBS1) it was 0.486; in assay [17], 0.28; in [18], 0.564. Moreover, in assay [2], the z-score is -0.535. In assay [11], the composite Z-score is -0.899 (inactive).
In the case of `C=CC[C@@]1(C(=O)O)N=C(c2ccc(OCCCO)cc2)O[C@@H]1c1ccccc1N=[N+]=[N-]`, the composite z-score was 0.411 in [1]; 0.294 in [3]; 1.39 in assay [4]; 0.341 in [5]; -0.0236 in assay [6]; -0.181 in assay [7]. In addition, the composite z-score in [8] amounted to 1.24; in assay [9] it was 1.02; in assay [10], 1.77; with Albumin (Bos taurus) it was 0.851; in assay [12], 0.169; in assay [13], 0.0828. For the same compound, the composite z-score in [14] was 0.513; in assay [15], 2.03; in assay [16], 0.906; in the assay with Sam68 (KHDRBS1), 1.09; in assay [17], 0.52; in assay [18], 0.247. This compound showed a z-score in [2] of 1.03. For the same compound, the composite Z-score in assay [11] was 0.544 (inactive).
